Measurements as given in PubChem BioAssay AID1347426 (Functional Genomics Laboratory (NCATS/FGL), 2020).
Screen size: about 31,000 sequences; about 1,400 (4.5%) were called active.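 Rule for the calls: active = median seed-adjusted z-score above 1 or below -1; inactive = the rest.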 This excerpt belongs to a sample that is enriched for actives.

Assay: Novel Modifiers of Survival Motor Neuron (SMN) Protein: Gene Identification via Genome-wide siRNA Screen;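 note: luminescence tracks full-length SMN protein made from the SMN2 reporter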
Settings: HEK293T SMN2-luciferase reporter, siRNA knockdown, 72 h; actives lie on both sides
Outline: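 siRNA screen, 10418 genes ×3 siRNAs; 1 pmol/well, lipid reverse transfection into HEK293T SMN2-luc reporter line. 72 h, 37 °C, 5% CO2; ONE-Glo readout. Data: neg-ctrl normalized, log10, MAD; hit = MAD >1.0 or < -1.0.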

Row | Sequence | median seed-adjusted z-score
1 | GGCAGAUCCUGACCUUUGATT against PRMT7 | 0.204 (inactive)
2 | GAACAAUCAUUGCAUCGGATT against CPB2 | -0.62 (inactive)
3 | GGAAGUUCGCAGAAAAGUATT against PDIA5 | 0.989 (inactive)
4 | GCCCAUCACCUCUUCAUGATT against RAMP1 | -0.031 (inactive)
5 | CCAUAUAAGUUUACGUUUATT against TM9SF2 | 1.09 (active)
6 | CCCUUAAUCUACAAUAUCATT against PHTF1 | 0.0129 (inactive)
7 | GUCCCGCUAUGACUACUUUTT against GRM2 | -0.664 (inactive)
8 | CUACAUUGCUGGGACUAAUTT against RRM1 | -5.51 (active)
9 | GGAUGACAUGUCUAGCAUUTT against NXF1 | -4.46 (active)
10 | CCCUGUUAUGUCAAGCUUATT against SYNPR | 0.257 (inactive)
11 | GAAUUUGUAUGAGAGCAUUTT against CYTH3 | 0.196 (inactive)
12 | GGAAAUCCAUCUACCGCUATT against SORL1 | 0.357 (inactive)
13 | CAUCUAGGAUUUUAAGGGATT against ASGR1 | -0.128 (inactive)
14 | CCAUUUGACUUUAUGGAGATT against RRM2 | -3.84 (active)
15 | UGCUCGUGCUCGUUCCAAATT against ING4 | -0.152 (inactive)
16 | CAAGGUGUUUUACCUGAAATT against YWHAH | -0.125 (inactive)
17 | GGACAUGUGCGUCUACCGATT against HOXD13 | 0.116 (inactive)
18 | CAAGGUCAAGUGCGAGAAATT against MAFB | 0.674 (inactive)
19 | CAACGACCGGAGGUAUAAATT against BPGM | 0.408 (inactive)
20 | GCAAAGCCCUGUCAAACAATT against NPM2 | 0.215 (inactive)
21 | GGAAGGCAUUACUCACUUATT against SIRT3 | -0.341 (inactive)
22 | CAUCCCAGAUCAAACUGUATT against TFAP2A | -0.384 (inactive)

Row | Sequence | median seed-adjusted z-score
23 | AGAUAAGCAUGGUGCCCAATT against BPI | 0 (inactive)
24 | GGAAAGACAUGUAAGAGCATT against BMP8B | 0 (inactive)
25 | GCUUCUACCCGGACGAAGATT against MYCN | 0.00242 (inactive)
26 | CGAUAUCUUCACCACAUUATT against KCNJ6 | -1.6 (active)
27 | GCAUUCACCAGAACGAGAATT against RIMS1 | 0 (inactive)
28 | GGGUUUAACUUUCAGAGAUTT against VN2R1P | -0.25 (inactive)
29 | GGAACUAGAUGUCAUGUAUTT against VILL | 0.518 (inactive)
30 | CUCUUUAGCCGCUUCAUUATT against FMNL1 | -0.3 (inactive)
31 | GGCUACAACGUGACCAAGATT against FZD4 | 0.0695 (inactive)
32 | GGCUAGUAGCUGAACUUCATT against DIMT1L | 0.0156 (inactive)
33 | GGAAGGCAGAUGUAUCUUUTT against CMPK1 | -0.363 (inactive)
34 | GUCUGGAGAUCAUAUUUUUTT against PIM3 | -1.01 (active)
35 | CAAGCAUCUUUGUCAAAGATT against PTH2R | -0.492 (inactive)
36 | ACAUCUCACGGAUCCUUAATT against PAX4 | 0.0811 (inactive)
37 | CCAGCUGCCUACAAAGACATT against CLDN14 | -0.456 (inactive)
38 | GCAUGAACCAGUUAUCACATT against SCYL2 | -0.0652 (inactive)
39 | GGUGCAAGAGAGUCCGUUUTT against D2HGDH | -0.637 (inactive)
40 | GCCGUUUAAUACCCGAUGATT against RNF125 | 0.204 (inactive)
41 | GACUUUCAGUUCUUACGAUTT against CCNB3 | 0 (inactive)
42 | GAAGAGUGGUACUACCAGATT against BACE2 | 0.0853 (inactive)
43 | CGUUGCUAGUGCUCACUUATT against FRAG1 | -0.554 (inactive)
44 | UGAACCUUGUGAUAGAUGATT against SNRPG | -3.09 (active)

Row | Sequence | median seed-adjusted z-score
45 | CCGUCAAGGUCGUCAUACATT against NTSR1 | -1.1 (active)
46 | GUAUUAUUUUCGUACACGATT against RABL3 | 0.843 (inactive)
47 | CCCUGAACAUACCUACUGATT against BRS3 | 0.224 (inactive)
48 | GACUAAUGAACUACUAAAATT against HMMR | 0.389 (inactive)
49 | CAAAGUCCAUGGAGUCUUUTT against RASA4 | -1.11 (active)
50 | GCUCGUAAGUUGGUGAUCATT against TPM3 | 0.111 (inactive)
51 | CAGUGUGGCUGACAACUUATT against SERTAD1 | 0.376 (inactive)
52 | CCUACUCUGUUGUUCGAAATT against C3 | 0.0281 (inactive)
53 | GAACAACCUGGAGAAAUAUTT against ENDOG | -0.336 (inactive)
54 | GGCUCAAGUUCAACGAGUUTT against ARL4C | -0.61 (inactive)
55 | GCAUCUACGUGGGUAACUUTT against SFRS1 | -1.66 (active)
56 | CGUGGACUCCCACUUCCAATT against OGG1 | -0.128 (inactive)
57 | GGAUGUAUGACAUCUGUAATT against STC1 | -1.36 (active)
58 | GGACAACAACUGAAAUGUATT against ZIM3 | -0.02 (inactive)
59 | CCAUUAUCGCUGUCUUCUATT against CXCR7 | -0.511 (inactive)
60 | GAAUGUCAUCCGUAUUUCATT against AKR1C3 | -0.00538 (inactive)
61 | CACUAUGGAGAAACAAUAUTT against ZNF181 | -0.154 (inactive)
62 | CUAGGAAGAUAAUACCAGATT against BTRC | -0.0819 (inactive)
63 | CCAGGUUUAUGUAGAAGUUTT against NMI | 0.982 (inactive)
64 | GCAUCGCAGUGCUAAACAUTT against DGKA | -1.36 (active)
65 | AGAGUGACCUGAUUGAGCATT against CSNK2B | -1.62 (active)
66 | GGAAGUACAUGAACGCAGUTT against EFTUD1 | -1.39 (active)

Row | Sequence | median seed-adjusted z-score
67 | GACCAGAUAUUUGCCUAUUTT against CYFIP1 | -0.377 (inactive)
68 | AGACCGUAAUUAUCGUCCUTT against EDG1 | -0.316 (inactive)
69 | GCGAUGAAAUUGUCGUGUATT against MAP3K9 | -0.498 (inactive)
70 | GCAGGGAUCUUACAUCUAUTT against CENTD2 | -0.305 (inactive)
71 | CAGUGUAUCUUCAUAAGAUTT against TAF1L | 0.289 (inactive)
72 | GGUUUGAGCUUACUCUUCATT against ACCN5 | 0.227 (inactive)
73 | GAAGAUCAUUAGAUUUCUATT against SULT1B1 | -0.115 (inactive)
74 | GGAUGGUUGUGAGCCGCUATT against ZNF784 | 0.291 (inactive)
75 | GAAAAUCGAAAGACUAAAATT against UTP11L | -0.755 (inactive)
76 | GGGACUUCAUGUUCGAGCATT against DNAI2 | 0.12 (inactive)
77 | GGUCUGUUCUGCAAGCACATT against PARVG | 0.321 (inactive)
78 | GGAGGUGUUUUGUUCGGAUTT against SV2C | 0.183 (inactive)
79 | GCCUCAAUCUCUACUCGAATT against PCDHGA2 | -0.8 (inactive)
80 | GCAGCUAUUUGUCUCCGAATT against USP43 | 0 (inactive)
81 | UGGAGAGACUUAUCCAAGATT against CKMT1B | -0.929 (inactive)
82 | CCGUGCUGACCUCCAAAUATT against HBA1 | -1.03 (active)
83 | CCCAGUUCCUAGACUGUAUTT against MTMR8 | -0.416 (inactive)
84 | GGGUGCACCAGAAACAUUATT against VEZF1 | 0.974 (inactive)
85 | GACUCAAUGGUUUGCAUUATT against CTDP1 | -2.29 (active)
86 | AGCUGACCGAGUUCCUGCATT against GAL3ST1 | 0.263 (inactive)
87 | GUGCCUUGCUAUUCUAAGATT against NEUROD1 | 0 (inactive)
88 | GGGAUAUGAUAGAUCCUUATT against CPO | 0.0875 (inactive)

Row | Sequence | median seed-adjusted z-score
89 | CCAACUGUGUGGCAGAACGTT against FKBP9L | 0.666 (inactive)
90 | CUGUUUAGCUUCAUGCAAATT against ARID3C | -1.32 (active)
91 | AAUUCCUCUUCAACAUGUATT against HOXD9 | -0.123 (inactive)
92 | GCAUGGGUUUUAUUAUAUATT against CCL11 | -0.221 (inactive)
93 | CAAGGAGAGGCAUAACGUATT against DNASE1L3 | 0.0678 (inactive)
94 | GAAGCUACAUGGGAAGUGUTT against SIRT7 | -0.427 (inactive)
95 | GCAUGUAUCUGCUUGAUAUTT against ODC1 | -1.64 (active)
96 | CUAAUUCAACAUUACAUCATT against ZNF550 | 0.131 (inactive)
97 | GAGUCUGUUUUACGACAAATT against TMPRSS11D | -0.0643 (inactive)
98 | GCAGUUUCAGGGUAUGAAATT against LGMN | 0.391 (inactive)
99 | GGGACUUUUGCAAAGGAAATT against CLEC5A | -1.07 (active)
100 | GACUCUCUGAGGUAGAAAATT against EPN3 | 0.184 (inactive)
101 | GGCCGUGGAUCAUCACUAUTT against FLJ16165 | -0.404 (inactive)
102 | GCUUCACCCUGGCUAGAAATT against ECHDC2 | -0.0827 (inactive)
103 | CUACCGCAUCAGUAACAGATT against DDX21 | -0.251 (inactive)
104 | CACCAGACAUCAAAAUCAATT against ATF7 | 0.903 (inactive)
105 | GGCAAGAUCUGUACCGUGATT against HPN | -0.0237 (inactive)
106 | GGACAGAGGGCAACUAUAATT against KCNV2 | -1.13 (active)
107 | CCAUGUUACCAUACAAUAATT against MXD1 | -0.763 (inactive)
108 | GUUUCAUCGUAUAUCAAUATT against HSD17B13 | -0.329 (inactive)
